Source: PubChem BioAssay (Tox21)
Several values for one entry are separate records, joined by “and”; a condition that tells them apart may be missing. Equal values may be shown once. Results filed as inconclusive are left out. A call without a number means that no potency is given here. Unmarked numbers belong to inactive results. Activity calls are given as the source filed them. The call rests on the fitted dose curve; in most records, active means well fitted cell-killing curve with a large enough effect in the repeat runs; inconclusive means weak or mixed curves, or effect the other way; inactive means flat fitted curve, though single readings scatter.

test: cAMP Responsive Elements (CRE) small molecule antagonists, cell-based qHTS assay: qHTS cell viability counter screen (AID 2060913); conditions: CRE-bla HEK293T viability, CellTiter-Glo luminescence, 5 h; series mostly up to 92.4 µM; further: nearly all actives have a fitted effect of over 40% in size
Excerpt: U.S. Tox21 Program National Center for Advancing Translational Sciences [NCATS] Division of Preclinical Innovation [DPI] U.S. Environmental Protection Agency [EPA] National Institutes of Environmental Health Sciences [NIEHS] National Toxicology Program [NTP] U.S. Food and Drug Administration [FDA] Tox21 Assay Overview: CREB (cyclic-AMP Responsive Element Binding Protein) is a cellular transcription factor. It binds to certain DNA sequences called cAMP Responsive Elements (CRE) and regulates the transcription of the genes. […] This cell line can be used to find agonists/antagonists of the cyclic AMP signaling pathway. The activation of the report gene under culture conditions can be detected by fluorescence intensity. This cell line has been used to screen the Tox21 10K compound library to identify agonists that induce oxidative stress. The cytotoxicity of the Tox21 compound library against the CRE-bla cell line was tested in parallel by measuring the cell viability using CellTiter-Glo assay (Promega, Madison, WI) in the same wells.
Tox21 Assay Protocol Summary: CRE-bla Hek 293T cells were suspended in assay medium (DMEM containing 10% dialyzed FBS, 0.1 mM NEAA, 1 mM sodium pyruvate and 25 mM HEPES) and dispensed at 2,000 cells/4 uL /well into 1536-well black wall/clear bottom plates using a Multidrop Combi (ThermoFisher Scientific, Waltham, MA) dispenser. After the assay plates were incubated at 37 C/5% CO2 for 18 hrs, 23 nL of compounds dissolved in DMSO, positive controls or DMSO only was transferred to the assay plate by a pintool workstation (Kalypsys, San Diego, CA), followed by addition of 1 uL of 1.25uM NKH477 (0.25 uM as final concentration) in assay medium using a Flying Reagent Dispenser (Aurora Discovery, San Diego, CA). The plates were incubated at 37 C and 5% CO2 for 3 hrs. Then 1 uL of LiveBLAzer B/G FRET substrate (Invitrogen, Carlsbad, CA) was added to each well using Bioraptr Flying Reagent Dispenser (FRD, Aurora Discovery, San Diego, CA). The plates were incubated at room temperature for 2 h, then fluorescence intensities were measured using an Envision plate reader (PerkinElmer, Shelton, CT) at Excitation 405nm, Emission 460nm and 530nm. The % activity was determined from the ratio of 460nm/530nm. For cell viability readout that measures cytotoxicity, 4 uL /well of CellTiter-Glo reagent was added into the assay plates using Bioraptr FRD. After 30 min incubation at room temperature, the luminescence intensity in the assay plates was measured using a ViewLux (PerkinElmer, Shelton, CT) plate reader.
Potency means the concentration at half of the fitted maximal effect.

SMILES | Potency | viability change, negative = cytotoxic
O=C1CCc2ccc(OCCCCN3CCN(c4cccc(Cl)c4Cl)CC3)cc2N1 | inactive | 
COCc1nnc(-c2ccc[n+]([O-])c2)n1-c1c(Cl)c(Cl)cc2[nH]c(=O)c(=O)[nH]c12 | inactive | 
CC(=O)CC(=O)Nc1ccccc1C | inactive | 
CC(=O)CC(N)=O | inactive | 
C=CC/C=C/C | inactive | 
CCCCNc1cc(C(=O)O)cc(S(N)(=O)=O)c1Oc1ccccc1 | inactive | 
Cc1ccco1 | inactive | 
CN(C)c1ccc(C(=C2C=CC(=[N+](C)C)C=C2)c2ccc(N(C)C)cc2)cc1 | 30.5 µM (active) and 61.1 µM (active) and 29.8 µM (active) | 
CCc1ncc(C)[nH]1 | inactive | 
CO[C@@H]1[C@H](OC(=O)/C=C/C=C/C=C/C=C/C(=O)O)CC[C@]2(CO2)[C@H]1[C@@]1(C)O[C@@H]1CC=C(C)C | inactive | 
c1ccc(Nc2ccccc2)cc1 | inactive | 
CCOC(=O)c1ccc(O)c(O)c1 | inactive | 
Nc1ccc2c(c1)CN1C(=O)c3ccccc3C1=N2 |  | -16.9% [at 18.9 µM]
O=CNNC=O | inactive | 
NC1CCN(c2nc3c(cc2F)c(=O)c(C(=O)O)cn3-c2ccc(F)cc2F)C1 (stereo not given) | inactive | 
CCc1cccc(C)c1 | inactive | 
Nc1ccc(/C=C/c2ccc(N)cc2S(=O)(=O)O)c(S(=O)(=O)O)c1 |  | 3.88% [at 0.349 µM]
c1ccc2cc3c4ccccc4c4ccccc4c3cc2c1 | inactive | 
O=c1[nH]c(=O)n([C@H]2CCCO2)cc1F | inactive | 
c1ccc(CNCc2ccccc2)cc1 | inactive | 

SMILES | Potency | viability change, negative = cytotoxic
Oc1cccc(O)c1 | inactive | 
Cc1cccc(OCC(O)CNC(C)(C)C)c1C (stereo not given) | inactive | 
Cc1cc(CCC(=O)OCCOCCOCCOC(=O)CCc2cc(C)c(O)c(C(C)(C)C)c2)cc(C(C)(C)C)c1O | inactive | 
CN(C)CCCN(C)C |  | 8.18% [at 8.39 µM]
CCOC(C)OCC | inactive | 
CCCCN(CCO)CCO | inactive | 
OCCC(F)(F)C(F)(F)C(F)(F)C(F)(F)C(F)(F)C(F)(F)C(F)(F)C(F)(F)F | inactive | 
CCN(O)CC | inactive | 
CCC(=O)OC/C=C(\C)CCC=C(C)C | inactive | 
CN(C)c1nc(N(C)C)nc(N(C)C)n1 | inactive | 
O=[N+]([O-])c1ccc2c(c1)Cc1ccccc1-2 | inactive | 
CCCCCCCCCC(C)=O | inactive | 
O=C(Nc1ccc(S(=O)(=O)N2CCOCC2)cc1)c1cc(Cl)ccc1NS(=O)(=O)c1ccc(Cl)s1 | inactive | 
O=C(Oc1ccccc1)c1ccc2ccccc2c1O | inactive | 
C[C@@H]1CN(c2c(F)c(F)c3c(=O)c(C(=O)O)cn(C4CC4)c3c2F)C[C@H](C)N1 |  | -1.63% [at 18.9 µM]
CCCCCCC(O)CCCCCCCCCCC(=O)O (stereo not given) | inactive | 
CCOC(=O)c1c(C)n(C)c2ccc(O)cc12 | inactive | 
Cc1cc(=O)n(-c2ccccc2)n1C | inactive | 
CC1(C)OC(=O)NC1=O | inactive | 
NCc1ccc(S(N)(=O)=O)cc1 | inactive | 
